# Data taken from publication PMC5540273 (PLoS ONE, 2017).
# System: T1, AMPK-alpha1
# T1 construct: gene PRKAA1
# Conditions: concentration: 1 μM, replicates: in singlicate; n = 1
# 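Further: KINOMEscan kinase panel screen.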
row,SMILES,%Inh
1,CN(C1=C(c2ccccc2)C(=O)NC1=O)c1ccccc1 [SB-334860],0%
2,Cc1cccc(-c2nc(Nc3ccc4ncsc4c3)c3ccccc3n2)n1 [GW867588],19%
3,NS(=O)(=O)CCc1cccc(Nc2nccc(-c3c(-c4cccc(NC(=O)c5c(F)cccc5F)c4)nn4ccccc34)n2)c1 [GSK336735],20%
4,CNc1ncnc2[nH]ncc12 [SKF-18355],0%
5,Cc1c2ccc(N(C)c3ccnc(Nc4cccc(S(N)(=O)=O)c4)n3)cc2nn1Cc1ccccc1.Cl.Cl [GW787226],17%
6,COc1ccc(CNC(=O)NC2CCN(c3ccnc(Nc4ccc(OC)cc4)n3)C2)cc1 (stereo not shown) [GSK1379727],0%
7,Cc1nnc(-c2ccc3occ(-c4ccc(C(C)O)cc4)c3c2)o1 (stereo not shown),0%
8,Fc1ccc(-c2nn3c(OCC(F)(F)F)cccc3c2-c2ccncc2)cc1 [GW514784],0%
9,O=C1Cc2cc(Nc3nc(NCc4cccc(S(=O)(=O)C(F)(F)F)c4)ncc3C(F)(F)F)ccc2N1,2%
10,O=C(NCCNc1ccnc(Nc2ccc(F)cc2)n1)c1cc2ccccc2s1 [GSK1379874],0%
11,Nc1nccc(-c2c(-c3ccc(F)cc3)ncn2C2CCN(CC(F)(F)F)CC2)n1 [SB-236560],0%
12,Nc1nc(-c2ccc3c(N)n[nH]c3c2)cc(N2CCCC2)n1 [GSK2227430],0%
13,O=c1cc(N2CCOCC2)nc2n(Cc3cccc(Cl)c3Cl)c(C3CC3)nn12 [GSK2358994],5%
14,N#Cc1c(N2CCOCC2)sc(-c2ccn[nH]2)c1-c1ccc(Cl)cc1,9%
15,NS(=O)(=O)c1cccc(-c2ccc3nccc(-c4cccc(S(N)(=O)=O)c4)c3c2)c1 [GW867253],0%
16,O=c1cc(N2CCOCC2)nc2n(Cc3cccc(F)c3)ccn12 [GSK2297430],5%
17,Cc1cccc(-c2nc(-c3ccc(S(C)(=O)=O)cc3)sc2-c2ccncc2)c1,1%
18,COCCNC(=O)c1ccc(-c2cc(C(=O)NC3CC3)cc(F)c2C)cc1 [GW868318],20%
19,Cc1cn2c(=O)cc(N3CCOCC3)nc2n1Cc1cccc(Cl)c1Cl [GSK2334006],29%
20,COc1ccc(COc2cc(-n3cnc4ccccc43)sc2C(N)=O)cc1 [GSK1024304],26%
21,CN1c2ccc(NCc3ccc(F)cc3)cc2-c2c(cnn2C)S1(=O)=O,0%
22,O=C(NOCC1CC1)c1ccc(F)c(F)c1Nc1ccc(I)cc1Cl,0%
